Common to all, as to experiment: universal protein binding microarray (PBM); transcription factors of Arabidopsis thaliana; high values mean tight binding
Assay [1] concerns the target GST-WRKY1(266-371) (Arabidopsis thaliana, UniProt Q9SI37 266-371). The following applies: protein: recombinant; tags: GST; dsDNA, one strand shown. Put shortly:
(§1)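 For zinc-finger proteins, zinc acetate was added while GST-tagged NAC-domain, full-length or DNA-binding-domain proteins were induced in cells. Purification used glutathione–Sepharose 4B, and quantification used A280 or anti-GST western blot. Custom all-10-mer Agilent 4 × 180K arrays, made double-stranded by primer extension, each received a protein at 200 to 500 nM final in duplicate. Scoring covered gapped and ungapped 8-mers, with binding given as the normalised enrichment score (E-score).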

Assay [2] deals with GST-NTL6(1-168) (Arabidopsis thaliana, UniProt Q9SCK6 1-168). The following applies: protein: recombinant; tags: GST; chain copies: 2; dsDNA, one strand shown. A digest of the protocol: as §1
Assay [3] addresses T1, GST-ANAC019 NAC domain (Arabidopsis thaliana, UniProt Q9C932 14-162).
T1 sequence: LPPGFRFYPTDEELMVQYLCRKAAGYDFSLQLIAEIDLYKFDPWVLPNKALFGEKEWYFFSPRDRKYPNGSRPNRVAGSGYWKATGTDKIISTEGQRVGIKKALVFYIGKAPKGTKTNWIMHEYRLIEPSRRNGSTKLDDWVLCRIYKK
The following applies: protein: recombinant; tags: GST; chain copies: 2; dsDNA, one strand shown. A digest of the protocol: as §1

Assay [4] concerns the target T2, GST-ANAC055(1-171) (Arabidopsis thaliana, UniProt Q9LDY8 1-171).
T2 sequence: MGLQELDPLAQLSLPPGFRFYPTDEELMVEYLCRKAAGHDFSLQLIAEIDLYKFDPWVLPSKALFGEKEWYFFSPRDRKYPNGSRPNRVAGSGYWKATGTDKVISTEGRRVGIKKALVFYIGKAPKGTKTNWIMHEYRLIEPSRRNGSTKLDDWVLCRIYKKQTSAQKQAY
The following applies: protein: recombinant; tags: GST; chain copies: 2; dsDNA, one strand shown. A digest of the protocol: as §1

Assay [5] concerns the target T3, GST-NAP(1-166) (Arabidopsis thaliana, UniProt O49255 1-166).
T3 sequence: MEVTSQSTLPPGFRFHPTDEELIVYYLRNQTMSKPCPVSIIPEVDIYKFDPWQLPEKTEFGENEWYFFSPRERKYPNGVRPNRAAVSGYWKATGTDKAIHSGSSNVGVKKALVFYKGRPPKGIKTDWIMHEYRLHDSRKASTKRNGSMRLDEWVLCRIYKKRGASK
The following applies: protein: recombinant; tags: GST; chain copies: 2; dsDNA, one strand shown. Put shortly: as §1

Assay [6] addresses T4, GST-NTL8 NAC domain (Arabidopsis thaliana, UniProt Q9XIN7 14-156).
T4 sequence: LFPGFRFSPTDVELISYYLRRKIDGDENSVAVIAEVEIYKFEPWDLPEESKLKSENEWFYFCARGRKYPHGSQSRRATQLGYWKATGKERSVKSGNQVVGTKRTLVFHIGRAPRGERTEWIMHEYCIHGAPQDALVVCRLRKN
The following applies: protein: recombinant; tags: GST; chain copies: 2; dsDNA, one strand shown. A digest of the protocol: as §1

The target in assay [7] is T5, GST-ANAC092(1-176) (Arabidopsis thaliana, UniProt Q9FKA0 1-176).
T5 sequence: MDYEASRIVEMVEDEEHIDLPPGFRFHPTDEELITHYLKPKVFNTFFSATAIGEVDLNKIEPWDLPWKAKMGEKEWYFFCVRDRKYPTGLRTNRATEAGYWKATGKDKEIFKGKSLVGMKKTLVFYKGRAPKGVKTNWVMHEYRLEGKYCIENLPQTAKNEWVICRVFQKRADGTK
The following applies: protein: recombinant; tags: GST; chain copies: 2; dsDNA, one strand shown. A digest of the protocol:
as §1

Assay [8] deals with T6, GST-ATAF1 NAC domain (Arabidopsis thaliana, UniProt Q39013 7-158).
T6 sequence: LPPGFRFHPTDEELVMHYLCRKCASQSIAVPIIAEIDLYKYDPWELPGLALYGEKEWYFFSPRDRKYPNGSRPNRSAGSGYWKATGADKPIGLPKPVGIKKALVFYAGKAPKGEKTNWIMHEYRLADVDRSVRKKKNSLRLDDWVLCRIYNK
The following applies: protein: recombinant; tags: GST; chain copies: 2; dsDNA, one strand shown. Put shortly:
as §1

The target of assay [9] is T7, GST-ANAC092(1-285) full length (Arabidopsis thaliana, UniProt Q9FKA0 1-285).
T7 sequence: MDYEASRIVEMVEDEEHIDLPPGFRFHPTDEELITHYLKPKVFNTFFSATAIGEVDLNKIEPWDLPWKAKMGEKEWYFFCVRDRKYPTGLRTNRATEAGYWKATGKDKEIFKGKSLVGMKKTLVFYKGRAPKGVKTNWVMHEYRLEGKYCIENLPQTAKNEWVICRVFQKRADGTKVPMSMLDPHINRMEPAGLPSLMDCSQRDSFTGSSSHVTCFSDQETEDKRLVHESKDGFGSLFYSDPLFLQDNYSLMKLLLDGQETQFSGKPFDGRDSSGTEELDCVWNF
The following applies: protein: recombinant; tags: GST; chain copies: 2; dsDNA, one strand shown. A digest of the protocol:
as §1

In assay [10] the target is T8, GST-NST2(1-184) (Arabidopsis thaliana, UniProt Q9M274 1-184).
T8 sequence: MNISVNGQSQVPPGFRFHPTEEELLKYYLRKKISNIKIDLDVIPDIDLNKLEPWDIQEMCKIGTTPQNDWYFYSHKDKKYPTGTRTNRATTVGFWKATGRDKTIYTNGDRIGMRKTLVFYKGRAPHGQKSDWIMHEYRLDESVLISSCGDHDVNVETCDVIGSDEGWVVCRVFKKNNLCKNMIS
The following applies: protein: recombinant; tags: GST; chain copies: 2; dsDNA, one strand shown. A digest of the protocol:
as §1

Chain of GST-WRKY1(266-371) (Q9SI37 266-371): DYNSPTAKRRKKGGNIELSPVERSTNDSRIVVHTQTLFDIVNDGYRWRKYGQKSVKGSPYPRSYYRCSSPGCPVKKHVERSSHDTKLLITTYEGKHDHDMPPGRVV
Chain of GST-NTL6(1-168) (Q9SCK6 1-168): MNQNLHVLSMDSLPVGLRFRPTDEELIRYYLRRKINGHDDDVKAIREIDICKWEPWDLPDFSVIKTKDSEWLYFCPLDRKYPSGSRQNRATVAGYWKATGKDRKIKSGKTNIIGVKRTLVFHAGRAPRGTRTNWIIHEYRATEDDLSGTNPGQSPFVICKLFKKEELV

In the case of GGCTGACC, the binding signal in [1] is 0.431 E-score.
With AAGTCAGC, the binding signal in assay [2] turned out to be 0.14 E-score; in assay [1] it was 0.459 E-score.
Consider GCGAAGAC, for which the binding signal in assay [2] is 0.12 E-score; in assay [3] it was 0.0689 E-score; in assay [4] it was 0.0506 E-score; in [5], 0.0548 E-score; in [6], 0.109 E-score; in [1], 0.404 E-score.
As to AGTCAAGA, the binding signal in assay [2] was 0.0587 E-score; in [1], 0.471 E-score.
As for AAAGGTCA, the binding signal in assay [7] worked out at 0.0939 E-score; in [4], 0.106 E-score; in assay [8] it was 0.137 E-score; in assay [9], 0.0795 E-score; in assay [6] it was 0.154 E-score; in [1], 0.424 E-score.
With CGTCAACC, the binding signal in assay [7] was 0.0573 E-score; in assay [9] it was 0.0571 E-score; in [1], 0.435 E-score.
For CCAGTCAA, the values for the binding signal in assay [7], in assay [3] and in assay [1] were 0.0755 E-score, 0.0525 E-score and 0.474 E-score, respectively.
For the sequence CTGGTCAA, the binding signal worked out at 0.0676 E-score in assay [7] and 0.488 E-score in assay [1].
As to CCCTTGAC, the binding signal came to 0.0597 E-score in assay [7]; 0.0561 E-score in assay [2]; 0.0511 E-score in assay [3]; 0.067 E-score in assay [5]; 0.151 E-score in assay [6]; 0.459 E-score in [1].
Regarding TGGGTCAA, the binding signal came to 0.156 E-score in assay [7], 0.159 E-score in assay [9], 0.0706 E-score in assay [6] and 0.483 E-score in assay [1].
For GGGTCAAA, the binding signal in [7] turned out to be 0.0694 E-score; in assay [10] it was 0.0921 E-score; in [1], 0.48 E-score.
GAGTCAGA: in [1], the binding signal was determined as 0.419 E-score.
With TGACCAAA, the binding signal came to 0.0758 E-score in assay [7], 0.126 E-score in [9] and 0.457 E-score in assay [1].
On to GTCTTTGA, for which the binding signal in assay [1] amounted to 0.411 E-score.
On to AAAGTCAG, for which the binding signal in assay [7] was 0.1 E-score; in assay [3], 0.0919 E-score; in assay [8] it was 0.0653 E-score; in [10], 0.085 E-score; in assay [1] it was 0.461 E-score.
For TGACCTAA, the binding signal in [2] is 0.0566 E-score; in [1], 0.419 E-score.
GGGTCAAC: the binding signal in assay [7] was found to be 0.0723 E-score; in assay [9], 0.0889 E-score; in assay [1], 0.493 E-score.

The record behind these values is PMC4081100, “A DNA-binding-site landscape and regulatory network analysis for NAC transcription factors in Arabidopsis thaliana”.
